What all share (test): Primary Screen for Target Class Profiling of Small Molecule Inhibitors of Methyltransferases
Assay [1] concerns the target Catechol O-methyltransferase (Homo sapiens) (UniProt P21964). To be noted: purified enzyme, MTase-Glo SAH luminescence; activity change, negative = inhibition: at 40 µM, stronger effect = lower value; outcome: 40 uM. An excerpt:
(§1) PI: Matthew D. Hall Ph.D. and Quinlin M. Hanson Ph.D.
(§2) National Center for Advancing Translational Sciences (NCATS)
(§3) National Institute of Health (NIH), Rockville, MD
(§4) Target class profiling (TCP) is a chemical biology approach amenable to investigating understudied biological targets. TCP is achieved by developing a generalizable assay platform and applying it to screen a curated set of compound libraries against representative members of a target class. Small molecule methyltransferases (SMMTase) are a subclass of methyltransferase that act on metabolites to modulate signaling pathways, metabolize xenobiotics, or balance the available methyl pool. We screened four curated libraries totaling 27,574 unique compounds against the SMMTases nicotinamide N-methyltransferase (NNMT), phenylethanolamine N-methyltransferase (PNMT), histamine N-methyltransferase (HNMT), glycine N-methyltransferase (GNMT), catechol O-methyltransferase (COMT), and guanidinoacetate N-methyltransferase (GAMT). The data generated by this TCP can be leveraged for informed tool molecule development. For example, in the associated publication we identified a chemotype of HNMT-selective inhibitors. Additionally, we identified a putative SMMTase-selective inhibitor with potential as a tool molecule for studying broader methyltransferase biology.
(§5) High-through put screening assays were developed at the National Center for Advancing Translational Science (NCATS) for the enzymes NNMT, PNMT, HNMT, GNMT, COMT, and GAMT. Enzymatic activity was measured as a function of SAM cofactor conversion using the MTase Glo kit (Promega) for all enzymes. All assays were performed in 1536-well format with substrates and SAM concentrations at KM values. Enzyme concentration and assay timing were optimized for 10-20% SAM conversion. Initial screening of 27,574 compounds was done as single-point assays using the highest compound concentration (40 uM). […] These compounds were replated in 11-point dose response and assayed against NNMT, PNMT, HNMT, GNMT, COMT, GAMT, and a counter-assay. The IC50 and efficacy (maximal response) values were determined for each dose-response curve. These values are also accounted for in the area under the curve (AUC) values.
(§6) PROTOCOL TABLE (as described by Inglese J, Shamu CE and Guy RK. 2007)
(§7) SEQUENCE No. (e.g., 1, 2, 3, etc.); […] (e.g., Cells, Incubation, Reagent, etc.); VALUE; DESCRIPTION.
(§8) 1; Reagent; 2 uL; SMMTase Enzyme (2x) in reaction buffer, columns 1- 48.
(§9) 2; Reagent; 1 uL; SAM (4x) in reaction buffer, columns 1-48.
(§10) 3; Controls; 23 nL; DMSO in column 4; sinefungin in DMSO (0 uM - 40 uM) in 7-point 1:2 dilution series (n = 2) in column 2.
(§11) 4; Compounds; 23 nL; Columns 5-48.
(§12) 5; Reagent; 1 uL; Substrate (4x) in reaction buffer, columns 2-48.
(§13) 6; Time; 20-30 min; Incubation.
(§14) 7; Reagent; 1 uL; MTase-Glo reagent (5X), columns 1-48.
(§15) 8; Time; 30 min; Incubation.
(§16) 9; Reagent; 5 uL; MTase-Glo Detection reagent, columns 1-48.
(§17) 10; Time; 30 min; Incubation, luminescence evolution.
(§18) 11; Detection; Luminescence; ViewLux uHTS Microplate Imager (PerkinElmer).
(§19) NOTES (numbers refer to Sequence numbers above)
(§20) 1, 2, 5. White Medium Binding Greiner 1536-well plates (Cat #789175-F, Greiner Bio-One, Monroe, NC); Reaction buffer: 50 mM Tris, pH 8.0, 3 mM MgCl2, 1 mM EDTA, 50 mM NaCl, 1 mM DTT, and 0.1 mg/mL BSA. Evaporation was prevented by covering assay plates with metal lids containing holes to allow gas diffusion.
(§21) 1. Six SMMTase were profiled: HNMT, GNMT, PNMT, COMT, NNMT, GAMT
(§22) 5. The corresponding substrate was used for each enzyme: HNMT - 5.3 uM Histamine; GNMT - >500 uM Glycine; PNMT - 16.2 uM Norephinephrine; COMT - 13.7 uM Norephinephrine; NNMT - 3.8 uM Nicotinamide; GAMT - 2.5 uM Guanidinoacetate.6, 8, 10. Room temperature
(§23) 6. Final reaction conditions: 10 nM COMT, 5 uM SAM, 15 uM norepinephrine, 50 mM Tris, pH 8.0, 3 mM MgCl2, 1 mM EDTA, 50 mM NaCl, 1 mM DTT, and 0.1 mg/mL BSA; refer to tables 2 and S1 for specific timing.
8. […]

In assay [2] the target is Glycine N-methyltransferase (Homo sapiens) (UniProt Q14749). To be noted: purified enzyme, MTase-Glo SAH luminescence; measured here: GNMT inhibition; at 40 µM; stronger effect = lower value.
Excerpt: as §1, §2, §3, §4, §5, §6, §7, §8, §9, §10, §11, §12, §13, §14, §15, §16, §17, §18, §19, §20, §21, §22, §23
8. […]

Assay [3] has as its target Guanidinoacetate N-methyltransferase (Homo sapiens) (UniProt Q14353). To be noted: purified enzyme, MTase-Glo SAH luminescence; measured here: GAMT inhibition; at 40 µM; stronger effect = lower value.
Excerpt: as §1, §2, §3, §4, §5, §6, §7, §8, §9, §10, §11, §12, §13, §14, §15, §16, §17, §18, §19, §20, §21, §22, §23
8. […]

Assay [4] addresses Histamine N-methyltransferase (Homo sapiens) (UniProt P50135). To be noted: purified enzyme, MTase-Glo SAH luminescence; measured here: HNMT inhibition; at 40 µM; stronger effect = lower value.
Excerpt: as §1, §2, §3, §4, §5, §6, §7, §8, §9, §10, §11, §12, §13, §14, §15, §16, §17, §18, §19, §20, §21, §22, §23
8. […]

For assay [5], the target named is Nicotinamide N-methyltransferase (Homo sapiens) (UniProt P40261). To be noted: purified enzyme, MTase-Glo SAH luminescence; measured here: NNMT inhibition; at 40 µM; stronger effect = lower value.
Excerpt: as §1, §2, §3, §4, §5, §6, §7, §8, §9, §10, §11, §12, §13, §14, §15, §16, §17, §18, §19, §20, §21, §22, §23
8. […]

For assay [6], the target named is Phenylethanolamine N-methyltransferase (Homo sapiens) (UniProt P11086). To be noted: purified enzyme, MTase-Glo SAH luminescence; measured here: PNMT inhibition; at 40 µM; stronger effect = lower value.
Excerpt: as §1, §2, §3, §4, §5, §6, §7, §8, §9, §10, §11, §12, §13, §14, §15, §16, §17, §18, §19, §20, §21, §22, §23
8. […]

Structures are written as SMILES. Out of some 25,000 compounds screened, about 970 (3.9%) were called active. About 8% were inconclusive and are not listed. How the calls were made is not given here. This excerpt belongs to a sample that is enriched for actives.
On the % scale 0 is the no-effect control and ±100 the full control effect.

Chain of Phenylethanolamine N-methyltransferase (Homo sapiens) (P11086 whole entry, looked up): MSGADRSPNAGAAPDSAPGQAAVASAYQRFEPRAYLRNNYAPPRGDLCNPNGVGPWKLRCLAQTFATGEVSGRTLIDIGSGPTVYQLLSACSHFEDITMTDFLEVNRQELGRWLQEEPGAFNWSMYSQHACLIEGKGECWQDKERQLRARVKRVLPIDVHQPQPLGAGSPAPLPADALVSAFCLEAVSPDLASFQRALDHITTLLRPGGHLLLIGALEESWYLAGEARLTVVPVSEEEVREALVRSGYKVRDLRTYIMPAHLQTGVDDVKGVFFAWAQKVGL
Chain of Glycine N-methyltransferase (Homo sapiens) (Q14749 whole entry, looked up): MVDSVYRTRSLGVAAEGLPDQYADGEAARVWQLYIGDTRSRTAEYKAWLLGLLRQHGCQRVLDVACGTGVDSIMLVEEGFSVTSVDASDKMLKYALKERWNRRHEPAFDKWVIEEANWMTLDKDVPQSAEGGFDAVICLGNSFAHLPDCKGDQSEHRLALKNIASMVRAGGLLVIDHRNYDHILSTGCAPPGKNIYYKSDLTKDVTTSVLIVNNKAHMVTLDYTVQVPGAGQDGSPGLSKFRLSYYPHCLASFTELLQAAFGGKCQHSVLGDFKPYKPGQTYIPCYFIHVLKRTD
Chain of Nicotinamide N-methyltransferase (Homo sapiens) (P40261 whole entry, looked up): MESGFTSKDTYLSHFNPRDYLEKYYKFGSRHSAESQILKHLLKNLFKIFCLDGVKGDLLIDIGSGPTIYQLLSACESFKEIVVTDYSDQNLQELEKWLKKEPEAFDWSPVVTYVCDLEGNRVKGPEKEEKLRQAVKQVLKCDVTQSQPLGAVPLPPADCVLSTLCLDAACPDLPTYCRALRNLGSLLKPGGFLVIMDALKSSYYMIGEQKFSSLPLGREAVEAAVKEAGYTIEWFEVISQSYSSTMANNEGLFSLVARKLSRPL
Chain of Histamine N-methyltransferase (Homo sapiens) (P50135 whole entry, looked up): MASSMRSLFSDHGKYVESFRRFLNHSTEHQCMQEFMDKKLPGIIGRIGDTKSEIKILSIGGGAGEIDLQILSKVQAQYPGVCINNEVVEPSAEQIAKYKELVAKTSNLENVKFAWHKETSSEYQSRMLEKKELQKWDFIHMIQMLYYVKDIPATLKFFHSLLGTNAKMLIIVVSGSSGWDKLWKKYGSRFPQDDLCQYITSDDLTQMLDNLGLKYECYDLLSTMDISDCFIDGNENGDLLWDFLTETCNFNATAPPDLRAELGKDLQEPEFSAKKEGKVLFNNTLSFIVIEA
Chain of Catechol O-methyltransferase (Homo sapiens) (P21964 whole entry, looked up): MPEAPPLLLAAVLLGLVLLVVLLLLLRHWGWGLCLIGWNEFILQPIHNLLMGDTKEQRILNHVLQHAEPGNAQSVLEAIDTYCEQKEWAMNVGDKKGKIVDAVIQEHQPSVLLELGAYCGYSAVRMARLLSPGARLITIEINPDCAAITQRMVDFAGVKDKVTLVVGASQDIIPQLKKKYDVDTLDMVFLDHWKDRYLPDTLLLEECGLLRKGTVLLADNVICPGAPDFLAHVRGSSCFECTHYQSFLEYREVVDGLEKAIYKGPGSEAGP

As to `CCOc1ccc(CN2C(=O)c3cc(C(C)(C)C)nn3CC2(C)C(=O)NC2CCCCCC2)cc1` (stereo not drawn), the activity change, negative = inhibition in assay [1] was -0.389% (inactive); in assay [2], -3.62%; in assay [3] it was 4.61%; in assay [4], -1.08%; in assay [5] it was -2.24%; in assay [6], -3.09%.

Take `O=C(Nc1ccc2ncnc(N3CCCCC3)c2c1)C1CCCCC1`: the activity change, negative = inhibition in assay [1] is -91.5% (active); in assay [2], -90.3%; in assay [3], -88.7%; in assay [4], -91.6%; in assay [5], -92.3%; in assay [6], -90.6%.

With `O=C(Nc1ccccc1Cl)N1CCn2cccc2C1Cc1ccccc1` (stereo not drawn), the activity change, negative = inhibition was 8.91% (inactive) in assay [1]; -4.49% in assay [2]; 0% in assay [3]; 0.539% in assay [4]; -1.29% in assay [5]; 1% in assay [6].

As for `CCCN1C(=O)c2c(C(=O)NCCc3ccco3)ncn2CC1(C)C(=O)NCc1ccc(C)cc1` (stereo not drawn), the activity change, negative = inhibition in assay [1] is 7.22% (inactive); in assay [2], 0.693%; in assay [3] it was 0.268%; in assay [4] it was 5.09%; in assay [5] it was 4.66%; in assay [6], 9%.

In the case of `O=S(=O)(c1ccc2[nH]c3c(c2c1)CCCC3)N1CCN(Cc2ccccc2)CC1`, the activity change, negative = inhibition in assay [1] is 4.94% (inactive); in assay [2] it was 5.6%; in assay [3] it was 0%; in assay [4], 5.93%; in assay [5], 5.54%; in assay [6], 4.34%.

As to `CC(C)CCn1c(=O)c2ccccc2n2c(CCC(=O)NCCc3ccccc3)nnc12`, the activity change, negative = inhibition was 3.9% (inactive) in assay [1]; -7.17% in assay [2]; 0% in assay [3]; 6.82% in assay [4]; -15% in assay [5]; 0.405% in assay [6].

With `Cc1c(NC(=O)c2cc(C(N)=O)nc3cc(F)ccc23)c(C(F)(F)F)nn1Cc1ccc(C#N)cc1`, the activity change, negative = inhibition is -4.71% (inactive) in assay [1]; -5.91% in assay [2]; -2.28% in assay [3]; 3.43% in assay [4]; -13.8% in assay [5]; 1.39% in assay [6].

In the case of `O=C(O)C1=NOC2CN([S+](=O)([O-])c3cc(C(F)(F)F)cc(C(F)(F)F)c3)CC12` (stereo not drawn), the activity change, negative = inhibition was 0.473% (inactive) in assay [1]; 0.245% in assay [2]; -0.074% in assay [3]; 1.51% in assay [4]; -7.33% in assay [5]; -0.67% in assay [6].

Take `Cc1cc(Cl)ccc1OCC(=O)N1CC(CO)C2(CCNCC2)C1` (stereo not drawn): the activity change, negative = inhibition is 2.63% (inactive) in assay [1]; -0.912% in assay [2]; -2.42% in assay [3]; -7.34% in assay [4]; 1.44% in assay [5]; 4.28% in assay [6].

`COc1ccc(-c2ncc3c(n2)OCCN(Cc2ccccc2)C3=O)cn1`: the activity change, negative = inhibition in assay [1] is -3.7% (inactive); in assay [2], -12%; in assay [3], -5.92%; in assay [4], -5.55%; in assay [5], -19.1%; in assay [6] it was -28.2%.

As to `Cn1c(=O)n(C)c2cc(Nc3nc4ccccc4nc3NS(=O)(=O)c3ccc(Cl)cc3)ccc21`, the activity change, negative = inhibition was 3.8% (inactive) in assay [1]; 7.68% in assay [2]; -3.35% in assay [3]; -4.47% in assay [4]; 0.13% in assay [5]; -6.48% in assay [6].

As for `Nc1ccc2c3c(cccc13)C(=O)NC2=O`, the activity change, negative = inhibition is -69.4% (active) in assay [1]; -41.1% in assay [2]; -13% in assay [3]; -8.7% in assay [4]; -18.3% in assay [5]; -8.01% in assay [6].

As for `CC(C)(C)c1ccc(S(=O)(=O)NCc2ccc(C(=O)Nc3cccnc3)cc2)cc1`, the activity change, negative = inhibition in assay [1] is -2.26% (inactive); in assay [2], -3.93%; in assay [3], -2.21%; in assay [4], -1.56%; in assay [5] it was -14.6%; in assay [6], -7.18%.

These data come from PubChem BioAssay AID1745853 (National Center for Advancing Translational Sciences (NCATS), 2022).
